From PubChem BioAssay AID1779 (Sanford-Burnham Center for Chemical Genomics, 2009) come the findings set out here.

Among all 290,000 compounds or so, about 160 (0.055%) were called active. Many of the other results were omitted from the sample, so actives are more common in it than they were. A number with no mark means an inactive call. No stated cut-off is given here; in the data, active means inhibition above about 50%; inactive means the rest.

Sequence of Tyrosine-protein phosphatase non-receptor type 22 (Homo sapiens) (Q9Y2R2 whole entry, looked up): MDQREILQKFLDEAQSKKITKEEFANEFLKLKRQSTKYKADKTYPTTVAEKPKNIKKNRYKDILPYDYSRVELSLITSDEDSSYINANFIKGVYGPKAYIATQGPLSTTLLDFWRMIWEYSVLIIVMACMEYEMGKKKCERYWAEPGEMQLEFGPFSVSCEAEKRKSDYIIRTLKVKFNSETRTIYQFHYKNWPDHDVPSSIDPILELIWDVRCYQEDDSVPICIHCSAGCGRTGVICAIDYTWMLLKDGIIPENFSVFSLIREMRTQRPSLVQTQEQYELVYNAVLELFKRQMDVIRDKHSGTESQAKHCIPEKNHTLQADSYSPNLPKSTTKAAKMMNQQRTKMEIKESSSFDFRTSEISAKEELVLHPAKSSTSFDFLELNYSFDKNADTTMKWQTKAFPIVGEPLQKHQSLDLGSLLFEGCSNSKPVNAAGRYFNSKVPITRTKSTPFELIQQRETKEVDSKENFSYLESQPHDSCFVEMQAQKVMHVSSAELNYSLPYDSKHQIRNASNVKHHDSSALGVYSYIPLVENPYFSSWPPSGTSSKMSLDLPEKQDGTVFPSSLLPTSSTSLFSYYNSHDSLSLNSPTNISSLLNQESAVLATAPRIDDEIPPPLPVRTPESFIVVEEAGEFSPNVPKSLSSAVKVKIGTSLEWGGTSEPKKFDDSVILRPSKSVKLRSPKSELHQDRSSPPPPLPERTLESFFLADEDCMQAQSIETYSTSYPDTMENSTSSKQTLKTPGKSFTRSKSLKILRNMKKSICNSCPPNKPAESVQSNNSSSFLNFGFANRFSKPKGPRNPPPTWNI

The test concerns the target Tyrosine-protein phosphatase non-receptor type 22 (Homo sapiens) (UniProt Q9Y2R2). Put plainly: PTPN22 lymphoid phosphatase activity blockers – biochemical, fluorescence intensity, uHTS (AID 1779).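 Further: plate controls were vehicle with enzyme for no effect and no enzyme for full effect.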 As to conditions: recombinant LYP phosphatase, at 11.5 µM, stronger effect = higher value.
With `O=C(NCCc1ccccn1)C1CCN(S(=O)(=O)c2ccc(Cl)cc2)CC1`, the inhibition – broadly, the relative decrease from the control value, in per cent – is -6.8%.

`CCOC(=O)C(C(C)C)C(N)Cc1ccc(F)cc1` (stereo unspecified): the inhibition was -7.7%.

On to `Cc1ccc2c(c1)N(C(=O)CCC(=O)NCc1cccc(Br)c1)CC(C)O2` (stereo unspecified), for which the inhibition is 90.4% (active).

For `CC(=O)c1cccc(NC(=O)NC(C)c2ccc3c(c2)OCO3)c1` (stereo unspecified), the inhibition was -12.5%.

On to `COc1ccc(C2CC(c3ccc(Br)cc3)=NN2C(=O)CCC(=O)O)cc1OC` (stereo unspecified), for which the inhibition is -7.6%.

`CCCc1cc(-c2n[nH]c(=S)n2CC(C)C)cs1`: the inhibition was 58.3% (active).

Turning to `COc1ccc2[nH]c(=O)c(CN(c3ccccc3OC)S(=O)(=O)c3ccccc3)cc2c1`, the inhibition was -5.9%.

Turning to `c1cc(-n2nnc3cnccc32)ccn1`, the inhibition was -4.3%.

Regarding `CCOC(=O)c1sc2nc3c(SCCC(=O)O)cc(C(=O)c4cc(OC)ccc4O)cn3c(=O)c2c1C`, the inhibition is 53.3% (active).

`COc1ccc(NC(=O)C2CCCN(S(=O)(=O)c3c(C)n[nH]c3C)C2)c(OC)c1` (stereo unspecified): the inhibition is -2%.

In the case of `CSCCC(NC(=O)c1ccccc1)C(=O)N(C)CC(=O)Nc1ccc(N2CCOCC2)cc1` (stereo unspecified), the inhibition was -6.8%.

`O=C(c1ccc2c(c1)OCO2)N1CCC2(CC1)Oc1ccc(Cl)cc1C(=O)C21CC(c2ccccc2)=NO1` (stereo unspecified): the inhibition was 5.7%.

Turning to `CCN(CC)CCNC(=O)Cc1nn(CC)c(=O)c2ccccc12`, the inhibition was -9.1%.

`COc1ccc2c(OC)cc(=O)n(C)c2c1`: the inhibition is 59.6% (active).

For `Cc1ccc(C(=O)N2CCN(S(=O)(=O)N3CCCCC3)CC2)cc1`, the inhibition was -11.4%.

Consider `O=C(NC1CCSc2ccccc21)c1ccc(C(F)(F)F)cc1` (stereo unspecified), for which the inhibition was -7.3%.

Consider `O=C(COC(=O)c1cc(-c2cccs2)nn1-c1ccccc1)Nc1ccc(Cl)c([N+](=O)[O-])c1`, for which the inhibition was 2%.

As for `CCc1cc(-c2n[nH]c(=S)n2CC(C)C)cs1`, the inhibition is 5.1%.

`Cc1ccc(-n2cc(CN3CCN(C(=O)c4ncn[nH]4)CC3)c(-c3ccc(F)cc3)n2)cc1`: the inhibition was -3.9%.

For `Cc1cccc(C)c1Nc1nnc(SC/C(O)=C(\C#N)c2nc3ccccc3[nH]2)s1`, the inhibition is 4.2%.

As to `O=C(COc1ccc(Cl)cc1Cl)Nc1ccc(Cl)cn1`, the inhibition was -4.3%.

Turning to `COc1ccc(NC(=O)CC#N)cc1OC`, the inhibition was 0.1%.

Turning to `Cc1ccc(N2CCN(CCCCN3C(=O)C4CCCN4C3=O)CC2)cc1` (stereo unspecified), the inhibition is 62.7% (active).

As to `O=C(O)CCN1C(=O)/C(=C/c2ccc(-c3nc4ccccc4s3)o2)SC1=S`, the inhibition was 14.6%.

With `Cc1cccc(N2CCN(C(=O)c3ccc(Cl)c(NC4=NC5CS(=O)(=O)CC5S4)c3)CC2C)c1` (stereo unspecified), the inhibition is -0.7%.

As to `CC[C@H](C)[C@H](NC(N)=O)C(=O)OCC(=O)NCc1ccc(Cl)cc1`, the inhibition is -4.9%.

As for `COc1ccc(/C=N/NC(=O)COc2ccc3ccccc3c2)c(C(=O)O)c1OC`, the inhibition is -2.9%.

On to `CN1CCN(S(=O)(=O)c2cccc(C(=O)NCCOc3ccccc3F)c2)CC1`, for which the inhibition is -15.4%.

For `O=C1CC(N2CCN(c3cccc(C(F)(F)F)c3)CC2)C(=O)N1c1ccc(F)cc1` (stereo unspecified), the inhibition was 4.8%.

Consider `Cc1nnc(SCC(=O)NC(=O)Nc2ccc3c(c2)OCCO3)n1N`, for which the inhibition was -13%.

For the compound `CC1(C)Nc2ccccc2C(=O)N1c1ccccc1`, the inhibition is -11.8%.

Regarding `COc1ccccc1CC(=O)Nc1ccc(S(=O)(=O)N2CCN(C)CC2)cc1`, the inhibition is -10.4%.

For `CC(=O)N(C)c1ccc(NC(=S)Nc2cccc3ccccc23)cc1`, the inhibition is -2.8%.

Take `CC(C)c1c(O)c2c(n(-c3ccccc3)c1=O)CCCC2`: the inhibition is 1%.

With `CCOc1ccc(C(=O)Nc2ccc(Cl)cn2)cc1Cl`, the inhibition was 80.4% (active).

As for `CN(C)CCCN1C(=O)CSC1c1ccccc1` (stereo unspecified), the inhibition was -5.4%.

In the case of `COc1ccccc1CNC(=O)c1cc2sccc2n1C`, the inhibition is -5.5%.

On to `COc1ccc(C(=O)c2no[n+]([O-])c2C(=O)c2ccc(OC)cc2)cc1`, for which the inhibition is 7.8%.

For the compound `CCOC(=O)NC(=O)C(=CNc1cccc(C)c1)C(=O)NC(=O)OCC`, the inhibition is -4.7%.

With `CCOC(=O)c1cnc2c(Cl)c(Cl)ccc2c1NCCN1CCOCC1`, the inhibition is 59.4% (active).

Consider `Cc1cc2c(c(SCC(=O)NCc3ccc(Cl)cc3)n1)C(=O)OC2`, for which the inhibition is -1.3%.

Turning to `CCN(CC(=O)N1CCOCC1)S(=O)(=O)c1ccc2ccccc2c1`, the inhibition was -8.1%.

For `CC(C)n1c(C(=O)OCC(=O)NCc2ccc3c(c2)OCO3)cc2occc21`, the inhibition is 59.5% (active).

Turning to `Cc1ccc(N2C(=O)c3ccc(C(=O)O)cc3C2=O)cc1C`, the inhibition is -1.9%.

Regarding `O=S(=O)(CCCc1ccccc1)c1ncn[nH]1`, the inhibition was -3%.

In the case of `CCOc1cc(N2CCOCC2)c(OCC)cc1NC(=O)c1c(-c2ccccc2Cl)noc1C`, the inhibition was 2.6%.

`Clc1ccc2scc(CN3CCCCC3)c2c1`: the inhibition was -6.7%.

As for `COc1cc(/C=N/NC(=O)c2cc(-c3ccccc3)nc3ccccc23)ccc1O`, the inhibition was -1.5%.

As for `OCC1(CCc2ccccc2)CCN(Cc2cc(Cl)ccc2O)CC1`, the inhibition was -10.5%.

Turning to `Cc1cc(C(=O)NCCCN2CCCC2=O)cs1`, the inhibition was 75.4% (active).

In the case of `CC(=O)NCCNC(=O)CNC(=O)c1ccc(Cl)cc1`, the inhibition is -1.1%.

Consider `CCOc1ccc(C2C(C#N)=C(N)Oc3cc(C)n(CCN(C)C)c(=O)c32)cc1OCC` (stereo unspecified), for which the inhibition is -1.7%.

With `N#C/C(=C/c1ccc(OCc2ccc(C(=O)O)cc2)cc1)C(=O)Nc1ccccc1`, the inhibition was -4.6%.

As to `CCOc1cc(/C=N\NC(=O)c2ccc(NC(=O)C(C)(C)C)cc2)ccc1OC(=O)c1ccc(C)cc1`, the inhibition was -4%.

With `CCc1nc(CNC(=O)c2cc(OC)c(OC)c(OC)c2)no1`, the inhibition was -4.2%.

With `Cc1ccc(-n2c(=O)c3sccc3n(CC(=O)NCC3CCCO3)c2=O)cc1F` (stereo unspecified), the inhibition is 68.5% (active).

Turning to `Cc1ccc(CNC(=O)c2cncc(Br)c2)cc1`, the inhibition is -2.9%.

As to `O=C(COc1ccc(S(=O)(=O)N2CCOCC2)cc1Cl)NCC1CCCO1` (stereo unspecified), the inhibition is -12%.

Regarding `CC(=O)N1CCCN(Cc2cn(-c3cccc(C)c3)nc2-c2cccc(F)c2)CC1`, the inhibition is -2.6%.

Consider `C/C(=N\NC(=O)C(=O)Nc1cccc(Cl)c1C)c1ccncc1`, for which the inhibition is -8%.

For the compound `CC(C)(C)c1ccc(C2(C)NC(=O)N(CC(=O)NCc3cccs3)C2=O)cc1` (stereo unspecified), the inhibition is -8.4%.

Consider `NC(=O)C(c1cccc(Cl)c1)c1ncc(C(F)(F)F)cc1Cl` (stereo unspecified), for which the inhibition was -10.5%.

As to `COc1ccccc1CC(NC(C)=O)C(=O)NC1CCN(C(=O)Nc2ccc(F)cc2)CC1` (stereo unspecified), the inhibition is -8%.

Turning to `COc1cc(/C=C2\SC(=O)N(c3cccc(Cl)c3)C2=O)cc([N+](=O)[O-])c1O`, the inhibition is 92.2% (active).

`COc1ccc(-c2nnn(CC(=O)N(CCCO)C(C(=O)NC3CCCC3)c3ccncc3)n2)cc1` (stereo unspecified): the inhibition is -4.7%.

`COc1ccc(N(CC(=O)NCCSC(C)(C)C)S(C)(=O)=O)c(OC)c1`: the inhibition was -6.6%.

Take `CC1CCCC(NC(=O)COC(=O)CCc2ccccc2)C1C` (stereo unspecified): the inhibition was -5.4%.

Regarding `COC(=O)CCCC1=CC2=C(c3ccccc3)C(=O)C(C)(OC(=O)C3CCCC3)C(=O)C2=CN1CCN1CCOCC1` (stereo unspecified), the inhibition is -3.1%.

For the compound `Cc1cc2ncc(Cl)nc2cc1C`, the inhibition was 59.3% (active).

As to `N#Cc1ccc(N/N=C/c2cn(-c3ccccc3)nc2-c2ccccc2)c([N+](=O)[O-])c1`, the inhibition is -1.1%.

As to `CSc1ccccc1NC(=O)CSc1nnc(Cc2ccccc2)o1`, the inhibition is -12.7%.

With `O=C(Nc1ccc(Cl)cc1)c1ccc(OC2CSC2)cc1`, the inhibition is 67.9% (active).

With `O=C1OC(c2ccc(Br)cc2)=N/C1=C\c1ccco1`, the inhibition was 63.7% (active).

Consider `CCOC(=O)NC(=O)C(=CNc1cccc(OC)c1)C(=O)NC(=O)OCC`, for which the inhibition was -7.5%.

`CCC(C)NCCOCCOc1ccc(Cl)c2ccccc12` (stereo unspecified): the inhibition is 1.1%.

With `C=CCN(CC=C)C(=S)NC(=O)/C=C/c1ccc(C)cc1`, the inhibition was 65.4% (active).

For the compound `O=C(N=C1c2ccccc2CN1c1cccc(Cl)c1)c1cccnc1`, the inhibition is -6.2%.

Take `COc1ccccc1CNC(=O)CCC(=O)N1CCOc2ccc(C)cc21`: the inhibition was -4.7%.

For the compound `COc1ccc(OC)c2c1nc1n2CCS1`, the inhibition is -2.7%.

As to `Cc1cccc(C)c1NC(=O)Cn1c(=O)n(CCCC(=O)NC2CCN(Cc3ccccc3)CC2)c(=O)c2ccccc21`, the inhibition was -5.3%.

`CSC1=NCCN1CCOc1ccccc1`: the inhibition is -8.5%.

As for `COc1cc(/C=C2\SC(=O)N(CC(=O)Nc3cccc(C)c3)C2=O)cc([N+](=O)[O-])c1O`, the inhibition is 4.5%.

In the case of `O=C(c1ccccc1)N1CCN(C(=O)c2cccnc2)CC1`, the inhibition is -0.5%.

With `COc1cc(N(C)C)c([N+](=O)[O-])cc1C(=O)NC(C)CNc1ccc([N+](=O)[O-])cc1Cl` (stereo unspecified), the inhibition was -7.4%.

Turning to `NS(=O)(=O)c1ccc(NC(=O)C2C3C=CC(C3)C2C(=O)O)cc1` (stereo unspecified), the inhibition is -7.2%.

As to `COc1cccc(/C=N/NC(=O)c2cc3cc([N+](=O)[O-])ccc3s2)c1O`, the inhibition was 73.6% (active).

Take `CCOC(=O)c1cnc2c(C)c(C)ccc2c1NCCN1CCOCC1`: the inhibition is -7.3%.

For `O=C(O)c1ccccc1NC(=O)c1cc(-c2ccccc2)nc2ccccc12`, the inhibition is -12.6%.

As for `CSc1nsc(SCC(=O)Nc2cccc(C(=O)O)c2)n1`, the inhibition was -1.3%.

In the case of `O=C(NCCCN1CCCC1=O)c1cccs1`, the inhibition is 2.8%.

As to `O=C(CCN1C(=O)c2ccccc2C1=O)NCc1ccco1`, the inhibition is -4.2%.
